# From the supplement of paper PMC10338343
# ± gives the standard deviation.
# Legend:
# [1] = test system: MILI (PIWIL2) piRISC loaded with L1MC piRNA (26 nt); assay: pre-steady-state target cleavage rate (min^-1); guide: L1MC piRNA 5'p-UAACUAAAUACUAUGCAAGCUGUAGG; higher = faster piRNA-guided slicing of the target
# Procedure, shortened: (§1)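 Cleave-'n-Seq reactions paired 0.1 nM transcribed, DNA-blocked target RNA library with 1 nM active affinity-purified piRISC holding one synthetic guide, plus or minus 500 nM GTSF1 partner protein, in HEPES–potassium acetate buffer at 33 °C for 0–8 or 0–960 min. After sequencing of uncleaved targets and normalisation to depth and weakly complementary targets, the pre-steady-state cleavage rate was taken from a burst-and-steady-state fit. Three trials were pooled, and k3 was capped at 0.0001 min^-1.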
# [2] = test system: EfPiwi piRISC loaded with L1MC piRNA (26 nt); assay: pre-steady-state target cleavage rate (min^-1); auxiliary factor: 500 nM Ephydatia muelleri Gtsf1; guide: L1MC piRNA 5'p-UAACUAAAUACUAUGCAAGCUGUAGG; MIWI and MILI are mouse PIWI proteins and EfPiwi is from a freshwater sponge; tags in brackets are library labels; higher = faster piRNA-guided slicing of the target
# Procedure, shortened: as §1
# [3] = auxiliary factor: 500 nM mouse GTSF1
# [4] = auxiliary factor: none (no GTSF1)
Sequence,"pre-steady-state target cleavage rate [1, 3]","pre-steady-state target cleavage rate [1, 4]",pre-steady-state target cleavage rate [2]
UCCUCCAACAGCUUGCAUAGUAUUUAGUAA,0.232 ± 0.02,0.00476 ± 0.0022,0.00668 ± 0.0028
UCCUGGAUCAGCUUGACAUAGUAUUUAGUUA,0.171 ± 0.019,0.00343 ± 0.0024,0.014 ± 0.0043
UCCUGGAUGUGCUUGUAUAGUAUUUAGUUA,0.142 ± 0.017,0.0136 ± 0.004,0.0218 ± 0.0071
UCCUGGAUCUCCUUGCAUAGUAUUUAGUAA,0.203 ± 0.024,0.00367 ± 0.0019,0.00383 ± 0.0026
UCCUGGAUCAGCUUCAUAGUAUUUAGUUA,0.235 ± 0.012,0.00548 ± 0.0028,0.00789 ± 0.0033
UCCUGGAACAGCUUGCUUUGUAUUUAGUUA,0.182 ± 0.019,0.0038 ± 0.0025,0.00396 ± 0.0025
UCCUGGAUCAGCUAGCAAAGUAUUUAGUUA,0.0976 ± 0.012,0.00566 ± 0.0019,0.00308 ± 0.0029
UCCUGGUACACCUUGCAUAGUAUUUAGUUA,0.147 ± 0.026,0.00607 ± 0.0034,0.00345 ± 0.0027
UCCUGGAACAGGUUGCAUAGUAUUAAGUUA,0.213 ± 0.023,0.00415 ± 0.0022,0.00329 ± 0.0021
UCCUGCUACAGCUUGCAAAGUAUUUAGUAA,0.121 ± 0.021,0.00272 ± 0.0025,0.00434 ± 0.0016
UCCUGGUACAGCUUCAUAGUAUUUAGUUA,0.209 ± 0.027,0.00866 ± 0.0031,0.0159 ± 0.0055
UCCUGGUACAGCUUGCUUAGUAUUUAGUUA,0.219 ± 0.024,0.00964 ± 0.0022,0.0165 ± 0.0049
UCCUCCUACAGCUUGCAAAGUAUUUAGUUA,0.167 ± 0.014,0.00717 ± 0.0022,0.0392 ± 0.012
UCCUGGAUGAGCUUGCAUAGUAUUUGAGUUA,0.307 ± 0.051,0.00461 ± 0.0029,0.00491 ± 0.0024
UCCUGGAUGAGCUUGCAUAGUAUUUAGUUA [g2:g21:cont:t1A],0.244 ± 0.014,0.0101 ± 0.0024,0.0338 ± 0.0087
UCCUGGAUCAGCUUGUAUAGUAUUUAGUUA,0.301 ± 0.015,0.0104 ± 0.0028,0.104 ± 0.021
UCCUCGUACAGCUUGCAUAGUAAUUAGUUA,0.283 ± 0.017,0.00698 ± 0.0019,0.111 ± 0.033
UCCUGGAUGUGCUUGCAUAGUAUUUAGUUU [g2:g20:cont:t1U],0.158 ± 0.016,0.0103 ± 0.0037,0.052 ± 0.017
UCCUCCUACUAGCUUGCAUAGUAUUUAGUUA,0.13 ± 0.013,0.00589 ± 0.002,0.127 ± 0.035
UCCUGCUUCAGCUUGCAUAGUAUAUAGUUA,0.277 ± 0.025,0.00438 ± 0.002,0.00887 ± 0.0035
UCCUGCUACAGCUUGCUUACUAUUUAGUUA,0.114 ± 0.016,0.00371 ± 0.0023,0.0113 ± 0.005
UCCUGGAUGUGCAAGCAUAGUAUUUAGUUA,0.055 ± 0.012,0.00481 ± 0.0026,0.00427 ± 0.0022
UCCUGGUACAGCUGGCAUAGUAUUUAGUUA,0.199 ± 0.022,0.0121 ± 0.0031,0.0113 ± 0.0038
UCCUGGAUGUCCUUGCAUACUAUUUAGUUA,0.0324 ± 0.01,0.00339 ± 0.0025,0.00333 ± 0.0024
UCCUGGAUCAGAUUGCAUAGUAUUUAGUUA,0.205 ± 0.013,0.00667 ± 0.002,0.0613 ± 0.011
UCCUCCUACAGCUGGCAUAGUAUUUAGUUA,0.294 ± 0.02,0.00732 ± 0.0023,0.0728 ± 0.02

Sequence,"pre-steady-state target cleavage rate [1, 3]","pre-steady-state target cleavage rate [1, 4]",pre-steady-state target cleavage rate [2]
UCCUGGAUCAGCUGCAUAGUAUUUAGUUA,0.25 ± 0.015,0.00821 ± 0.0027,0.0152 ± 0.0053
UCCUGCUUGAGCUUGCAUAGUAUUUAGUAA,0.172 ± 0.021,0.00365 ± 0.0027,0.00772 ± 0.0023
UCCUCCUACAGCUUGCAUAGUAAAUAGUUA,0.201 ± 0.022,0.00285 ± 0.0028,0.00735 ± 0.0032
UCCUGGAACAGCAUGCAUACUAUUUAGUUA,0.0727 ± 0.0093,0.00273 ± 0.0026,0.00762 ± 0.0026
UCCUGGAUCAGCUAGGAUAGUAUUUAGUUA,0.178 ± 0.013,0.00609 ± 0.0017,0.00257 ± 0.002
UCCUCCUACAGCUUGCAUAGUAUUUAAGUUA,0.214 ± 0.022,0.00686 ± 0.0024,0.00943 ± 0.0038
UCCUCCUAGAGCUUGCAUAGUAUUUAGUUA,0.232 ± 0.019,0.00656 ± 0.0021,0.0186 ± 0.0054
UCCUGGUACAGCUUGCAUAUUAUUUAGUUA,0.0704 ± 0.01,0.00385 ± 0.0027,0.00464 ± 0.0037
UCCUGCUUCAGCUUGCUUAGUAUUUAGUUA,0.287 ± 0.011,0.00807 ± 0.0021,0.0238 ± 0.0068
UCCUCCUACAGCCUGCAUAGUAUUUAGUUA,0.287 ± 0.018,0.0111 ± 0.0024,0.0698 ± 0.018
UCCUGCUAGAGCUUGCAUAGUAUAUAGUUA,0.176 ± 0.02,0.00268 ± 0.0026,0.00471 ± 0.0017
UCCUCCUACACCUUGCAUAGUAUAUAGUUA,0.199 ± 0.028,0.00295 ± 0.0027,0.00711 ± 0.0039
UCCUGGAUGUGCUUCAUAGUAUUUAGUUA,0.046 ± 0.01,0.00455 ± 0.002,0.00929 ± 0.0056
UCCUCCUACAGCUUGCAUAGUCAUUUAGUUA,0.0182 ± 0.0076,0.00422 ± 0.0022,0.00268 ± 0.0025
UCCUCGUACUGCUUGCAUAGUAUUUAGUUA,0.264 ± 0.0097,0.00745 ± 0.0024,0.0721 ± 0.018
UCCUGGAUCAGCAUGCAUAGUAUUUAGUUA,0.314 ± 0.019,0.0108 ± 0.0031,0.12 ± 0.026
UCCUCCUACACCUUGCAUAGUAAUUAGUUA,0.196 ± 0.031,0.00304 ± 0.0027,0.0071 ± 0.0031
UCCUGGAUGUCCUUGUAUAGUAUUUAGUUA,0.119 ± 0.018,0.0121 ± 0.0026,0.00424 ± 0.0024
UCCUGGAACAGCUUGCAUGGUAUUUAGUUA,0.283 ± 0.022,0.00826 ± 0.0025,0.0141 ± 0.0045
UCCUCGUAGAGCUUGCAUAGUAUUUAGUUA,0.266 ± 0.012,0.00554 ± 0.0023,0.0385 ± 0.0086
UCCUCCUACUGCUUGCAUAGUAUUUUGUUA,0.0977 ± 0.016,0.00448 ± 0.0018,0.0111 ± 0.0044
UCCUGCCACAGCUUGCAUAGUAUUUAGUUA,0.331 ± 0.025,0.0105 ± 0.003,0.0631 ± 0.017
UCCUGCUUCAGCUUGCAUAGUAUUAAGUUA,0.13 ± 0.02,0.00279 ± 0.0026,0.00492 ± 0.0016
UCCUGGAACAGGUUGCAUAGUAUUUAGUUA,0.308 ± 0.018,0.0111 ± 0.0022,0.0388 ± 0.0088
UCCUGGUACAGCUCUGCAUAGUAUUUAGUUA,0.243 ± 0.018,0.00792 ± 0.0029,0.0139 ± 0.0042
